Assay outcomes from PubChem.
HCMV antiviral = blocks human cytomegalovirus replication; 410,000 tested, 4.5% active; activity change, negative = inhibition, % at 57.5 µM; HFF cells, HCMV-luciferase reporter, 72 h; hits give low values; in the data active = activity change below about -60%; inconclusive = no clear call, values can overlap the other calls; inactive = above about -39%; also: % is scaled to controls: 0 for no effect and ±100 for the full control effect
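HFF cells seeded 16 h at 37C, treated with compounds, infected with luciferase-reporter HCMV at MOI 1 PFU/cell; luciferase read at 72 h post infection, normalized to buffer-only and Salinomycin controls.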
Pf growth 48h = P. falciparum growth inhibition at 48 hours (one generation); P. falciparum luciferase growth in erythrocytes, 48 h; Potency, µM (doses to about 28.7 µM), inactives show top-dose activity change, negative = inhibition, actives largely listed as inhibitors; 310,000 tested, 5.9% active; also: potency is read from the fitted curve at half-maximal effect; % is scaled to controls: 0 for no effect and ±100 for the full control effect
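Growth was read as firefly luciferase luminescence after a 48 h, 37 C, 5% CO2 exposure of compounds to reporter-bearing P. falciparum cultures (0.1% parasitemia, 2% hematocrit final) in Albumax-supplemented RPMI 1640.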
CHX counter = affects cycloheximide protein synthesis inhibition readout, counter-screen; cell reporter, cycloheximide protein synthesis inhibition counterscreen; 300,000 tested, 12% active; max response, %; in the data active = max response mostly above about 13%, no sharp cut-off; inactive = mostly below about 14%; also: read at 38.3 µM for the half of the compounds with a filed dose; 0% is about no effect
Shiga toxin inh = inhibitors of Shiga toxin in Vero cells; Vero cells, Shiga toxin protein synthesis inhibition reporter; inhibition, % at 38.7 µM; 290,000 tested, 9.2% active; AID 2315; in the data active = inhibition mostly above about 28%, no sharp cut-off; inactive = mostly below about 43%; also: 0% is about no effect
Pf growth 96h = inhibits malaria parasite growth, 96 h; 320,000 tested, 6.9% active; P. falciparum luciferase reporter growth, 96 h; Potency, µM (doses to about 28.7 µM), without a hit: top-dose activity change, negative = inhibition, most hits filed as inhibitors; also: potency is read from the fitted curve at half-maximal effect; % is scaled to controls: 0 for no effect and ±100 for the full control effect
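Delayed-death screen, second-generation endpoint: infected erythrocytes, 2% hematocrit, 0.05% parasitemia final; 96 hours at 37 C, 5% CO2; luciferase detection reagent; luminescence decrease equals reduced growth.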
* marks the source's active call; other numbers are inactive results; i = inactive; ? = inconclusive; . = no result given; + = active, no number; [ ] = remark or other dose. This is a sample that favours compounds with a hit; in the whole collection about 20% have one here. Unless noted, calls follow the shape of the dose curve; as a rule, active = well fitted inhibition curve with a large enough effect; inconclusive = small, poorly fitted or top-dose-only effect, or another doubt; inactive = no such curve, though single readings can be large or run the other way.

SMILES	HCMV antiviral	Pf growth 48h	CHX counter	Shiga toxin inh	Pf growth 96h
c1ccc2sc(NN=C3CCCCCC3)nc2c1	4	-41%	33*	68	-23%
COC(=O)c1[nH]c(C)c(/C(O)=C2\C(=O)C(=O)N(CCN3CCOCC3)C2c2ccco2)c1C (centres undefined)	15	4%	1	15	11%
Cn1nc(C(=O)Nc2cccc(Cl)c2)cc1C(=O)Nc1cccc(Cl)c1	?	?	-3	12	-2%
CCCc1nnc(-c2ccc(OC)cc2)o1	25	38%	34*	+	102%
CCN(CC)CC(=O)Nc1nc(-c2ccc(Cl)cc2)cs1	25	.	7	12	7%
CCC(=O)N1CCc2cc(S(=O)(=O)CCC(=O)N3CCN(c4ccccc4Cl)CC3)ccc21	14	.	.	.	.
CCc1ccc2nc(N)sc2c1	22	i	39*	75*	256%
c1ccc(-c2oc3ncnc(NCCCN4CCOCC4)c3c2-c2ccccc2)cc1	-20	?	-6	-15	?
Cc1oc2cc3c(C(=O)N4CCCCC4)c(C)oc3cc2c1C(=O)N1CCCCC1	?	.	53*	73	.
COCc1cc(C)nc2sc3c(c12)NC(c1ccc(O)cc1)N(c1ccc(OC)cc1)C3=O (centres undefined)	-21	.	.	.	.
CCN(CC)CCOC(=O)c1ccc(NC(=O)CCNC(=O)Cn2ccc3ccccc3c2=O)cc1	44	-2%	-2	-2	12µM*
c1cn(-c2ncnc3sc4c(c23)CCCC4)cn1	-70*	-5%	-4	-5	0.17µM*
Cc1ccnc(NC(=O)Cc2ccc([N+](=O)[O-])cc2)c1	?	17%	19*	58	15%
COc1cccc(C(=O)Nc2ccc(NC(=O)C3CC=CCC3C(=O)O)cc2)c1 (centres undefined)	-2	150%	24*	77*	12µM*
COCCCC1CCN(C(=O)c2cc(COc3cc(C)ccc3C)on2)CC1	32	22%	56*	162*	?
O=C(NCc1ccc2c(c1)CCN2C(=O)c1ccc(F)cc1)c1ccco1	16	.	.	.	.
COc1ccc(S(=O)(=O)N2CCOCC2)cc1NC(=O)c1ccc2c(c1)OCCO2	-24	-26%	-1	11	?
Cc1oc2cc3oc(=O)c(CCC(=O)NCCCn4ccnc4)c(C)c3cc2c1C	-17	1%	7.8*	15	?
Cc1ccc(N(C)S(=O)(=O)c2ccc3c(c2)NC(=O)C(C)S3)cc1 (centres undefined)	?	3.3µM*	9	-7	?
CCn1c(CCC(=O)N(C)CC(=O)Nc2cccc(F)c2)nc2cc(S(=O)(=O)N(C)C)ccc21	-3	?	.	.	?
CC1C(=O)N2CCCc3cc(NC(=O)C(=O)NCc4cccnc4)cc1c32 (centres undefined)	69	?	.	.	?
CCOC(=O)C1CCCN(C(=O)CCc2nnc(-c3ccc(C(C)=O)s3)o2)C1 (centres undefined)	112	-31%	63*	109*	6%
Cc1ccc(NC2CCCN(C(=O)c3ccccn3)C2)cc1C (centres undefined)	0	2%	9	-4	13µM*
COc1ccc2oc(C(=O)Nc3nc(-c4ccccn4)cs3)c(C)c2c1	23	?	.	.	6.6µM*
Cc1ccc(CNC(=O)c2ccc(Cn3cc(-c4ccc(C)cc4)nc3-c3ccncc3)cc2)cc1	194	?	41*	42*	?
SMILES	HCMV antiviral	Pf growth 48h	CHX counter	Shiga toxin inh	Pf growth 96h
O=C(Nc1ccc(F)cc1)c1ccccc1	-3	.	44*	103*	112%
Cc1cc(/C=C(\C#N)C(=O)NCc2cccs2)c(C)[nH]1	41	-24%	16*	67	-3%
O=[N+]([O-])c1ccc(C2=Nn3c(Cn4nnc5ccccc54)nnc3SC2)cc1	9	-25%	-2	-15	?
CCOc1ccc2nc(SCC(=O)c3ccc(O)cc3O)sc2c1	-38	36%	14	17	?
Cn1c(CN2CCOCC2)nnc1SCC(=O)Nc1cc(Cl)ccc1Cl	7	-7%	-5	2	169%
O=C(O)CCSc1nnc(-c2ccc(Cl)cc2Cl)o1	-76*	.	.	.	.
CCOc1ccccc1NC(=O)N1CCN(Cc2nc3ccc(C)cc3o2)CC1	-4	.	.	.	.
COc1ccc(C(CC(=O)Nc2ccc(Cl)cc2F)NC(=O)C(F)(F)F)cc1 (centres undefined)	-89*	-7%	1	-8	18%
CCOc1ccc(/C=N/n2c(C3CCCCC3)n[nH]c2=S)cc1	-81*	?	-2	-6	?
Cc1cccc(N/C=C/C(=O)c2cccs2)c1C	35	168%	49*	74*	4.7µM*
Cc1cccc(C(=O)N/N=C/c2ccoc2)c1	91	-2%	36*	78*	-11%
Cc1ccc(N(CC2CO2)S(=O)(=O)c2ccc([N+](=O)[O-])cc2)cc1 (centres undefined)	-16	-6%	-5	2	-9%
CC1CN(Cc2c(O)ccc3c2oc(=O)c2ccccc23)CC(C)O1 (centres undefined)	?	6.6µM*	6	-9	2.3µM*
CC(=O)c1ccc(NC(=S)NCc2cccnc2)cc1	?	-15%	9	42	?
O=C(CSc1nnc(SCc2ccccc2)s1)NNC(=S)Nc1ccccc1	4	16%	1	8	30%
Cc1nc(C(=O)NCCC(C)C)sc1C1(C)CC(c2ccccc2)=NO1 (centres undefined)	-5	-22%	8	12	?
Cc1c(C)c2ccc(O[C@@H]3O[C@H](CO)[C@H](O)[C@H](O)[C@H]3O)c(C)c2oc1=O	5	17%	6	6	15%
CN(C)CCCN(C(=O)c1ccc(Br)s1)c1nc2cc3c(cc2s1)OCCO3	20	?	.	.	?
Cc1cccc(C)c1Oc1nc(-c2ccccc2)ncc1S(=O)(=O)c1ccccc1	24	2.1µM*	0	-8	?
COc1ccc(N(CC(=O)NCc2cccs2)S(=O)(=O)c2c(C)nn(C)c2C)cc1	-8	.	10	-25	?
CCc1nc2ccc(C(=O)NCCNC(C)=O)cn2c1N(C)Cc1ccc(OC)cc1	13	.	.	.	.
CO[C@]1(NC(=O)C2SC(=C(C(N)=O)C(=O)O)S2)C(=O)N2C(C(=O)O)=C(CSc3nnnn3C)CS[C@H]21 (some centres undefined)	.	1%[12.8 µM]	.	.	-2%[12.8 µM]
COc1cc(C(=O)NC(C)Cc2cccs2)cc(OC)c1OC (centres undefined)	34	-10%	-3	-5	-13%
COc1ccc(NC(=O)CSc2nnc3c4c(nc(-c5ccccc5)n23)CC(C)(C)OC4)cc1	?	-104%	-2	-3	?
Cc1cccc(NC(=O)CNC(=O)CCNC(=O)c2ccc(C(C)(C)C)cc2)c1C	3	5%	.	.	-8%
SMILES	HCMV antiviral	Pf growth 48h	CHX counter	Shiga toxin inh	Pf growth 96h
CC1(C(=O)OCC(=O)Nc2ccc(C(N)=O)cc2)CC1(Cl)Cl (centres undefined)	-30	32%	6	14	36%
C=CCNc1nc(Cl)nc(Nc2ccc(OCC)cc2)n1	-24	3%	-4	-15	-1%
CSc1nsc(SCC(=O)Nc2ccccc2C(N)=O)n1	23	-17%	11*	38*	-2%
O=C(Nc1cccc(-c2csc(Nc3cccc(C(F)(F)F)c3)n2)c1)c1ccccc1	-4	12µM*	-1	8	?
Cc1ccc(C(=O)NC(C)C2CC3CCC2C3)cc1 (centres undefined)	-22	.	.	.	.
COc1ccc(N2C(=O)CC(Sc3nc4ccccc4s3)C2=O)cc1OC (centres undefined)	-21	-3%	-3	-5	33%
